From the antibiotic and cytotoxicity screens of Wong et al. (2023) come the findings set out here.

The whole screen tested about 39,000 compounds, of which about 3,300 (8.5%) were called active. Only a selection was taken, and actives are over-represented in it overall.

In the assay the test system is HepG2. The assay is described as follows: cytotoxicity call (relative viability < 0.9). The conditions noted are these: 10 µM.
As for `Nc1ccc2c(c1)nc(CO)n2CCO`, the cytotoxicity call was “inactive”.

`Cc1noc(C)c1NC(=O)Nc1ccc2c(c1)CC(=O)N([C@H](C)CO)C[C@@H](C)[C@@H](CN(C)CC1CC1)O2`: the cytotoxicity call was “inactive”.

`COc1ccc2c(c1)OCC(=Cc1ccc(OC)c(O)c1)C2=O`: the cytotoxicity call is “active”.

As to `C[C@H]1CCCCO[C@H](CN(C)S(=O)(=O)c2ccccc2)[C@@H](C)CN([C@@H](C)CO)C(=O)c2cc(NC(=O)Nc3ccccc3)ccc2O1`, the cytotoxicity call is “inactive”.

Regarding `C[C@@H]1O[C@@H](O[C@@H]2[C@@H](O)[C@H](C)O[C@@H](OC[C@H]3O[C@@H](Oc4c(-c5ccc(O)cc5)oc5cc(O)cc(O)c5c4=O)[C@H](O)[C@@H](O)[C@H]3O)[C@@H]2O)[C@H](O)[C@H](O)[C@H]1O`, the cytotoxicity call was “inactive”.

For the molecule `Cc1noc(C)c1S(=O)(=O)Nc1ccc2c(c1)C(=O)N([C@@H](C)CO)C[C@@H](C)[C@@H](CN(C)C(=O)Nc1ccc(C(F)(F)F)cc1)OCCCC[C@@H](C)O2`, the cytotoxicity call was “inactive”.

Consider `CC(C=CC1(O)C(C)=CC(=O)CC1(C)C)=CC(=O)O` (mixture of isomers) [ABSCISIC ACID (cis,trans; +/-) ], for which the cytotoxicity call was “inactive”.

As for `C[C@H]1CN([C@@H](C)CO)C(=O)Cc2cc(NC(=O)Nc3ccc4c(c3)OCO4)ccc2O[C@@H]1CN(C)Cc1ccc(-c2ccccc2)cc1`, the cytotoxicity call was “active”.

`C[C@H]1CN([C@@H](C)CO)C(=O)Cc2cc(NC(=O)Nc3cccc4ccccc34)ccc2O[C@H]1CN(C)S(=O)(=O)c1cccs1`: the cytotoxicity call was “inactive”.

Turning to `Cc1cnc(CNC(=O)[C@H]2C[C@H]3[C@@H](CCN3S(C)(=O)=O)O2)cn1`, the cytotoxicity call was “inactive”.

On to `C[C@H]1CN([C@@H](C)CO)C(=O)c2cc(NS(=O)(=O)c3cccs3)ccc2O[C@H]1CN(C)Cc1ccncc1`, for which the cytotoxicity call is “inactive”.

As to `FC(F)Oc1cccc2cccnc12`, the cytotoxicity call is “inactive”.

In the case of `C[C@@H]1CN([C@@H](C)CO)C(=O)c2cc(NC(=O)NC3CCCCC3)ccc2O[C@@H](C)CCCCO[C@@H]1CN(C)Cc1ccc(C(F)(F)F)cc1`, the cytotoxicity call was “inactive”.

With `COc1ccc(S(=O)(=O)Nc2cccc3c2O[C@H](CN(C)S(=O)(=O)c2ccc(OC)cc2)[C@H](C)CN([C@H](C)CO)C3=O)cc1`, the cytotoxicity call was “inactive”.

With `C[C@H]1CN([C@@H](C)CO)C(=O)c2cc(NC(=O)Nc3ccc(C(F)(F)F)cc3)ccc2O[C@H]1CN(C)Cc1ccc(C(=O)Nc2ccccc2N)cc1`, the cytotoxicity call is “inactive”.

Consider `Cc1ccc(S(=O)(=O)N(C)C[C@@H]2OCCCC[C@@H](C)Oc3ccc(NC(=O)Nc4ccc(C(F)(F)F)cc4)cc3C(=O)N([C@@H](C)CO)C[C@H]2C)cc1`, for which the cytotoxicity call is “active”.

Turning to `C[C@H]1CN([C@@H](C)CO)C(=O)c2cccc(NS(=O)(=O)c3ccc(Cl)cc3)c2O[C@H]1CN(C)C(=O)Nc1ccc(C(F)(F)F)cc1`, the cytotoxicity call is “inactive”.

As for `CC(C)N1C[C@H](C)[C@@H](CN(C)Cc2ccc(Oc3ccccc3)cc2)Oc2c(NC(=O)c3cccnc3)cccc2C1=O`, the cytotoxicity call is “inactive”.

For `C=CC1CN2CCC1CC2C(O)c1ccnc2ccc(OC)cc12.Cl` (stereo not drawn), the cytotoxicity call is “active”.

In the case of `CO[C@H]1CCN(C(=O)CN(C)C)[C@@H]2CCO[C@@H]12`, the cytotoxicity call was “inactive”.

As to `O=C(C[C@H]1CC[C@H]2[C@@H](COC[C@@H](O)CN2S(=O)(=O)c2cccc(F)c2)O1)NCCCN1CCOCC1`, the cytotoxicity call was “inactive”.

For `CC(C)NC(=O)Nc1cccc2c1O[C@@H](CN(C)C(=O)Nc1ccc3c(c1)OCO3)[C@@H](C)CN([C@H](C)CO)C2=O`, the cytotoxicity call was “inactive”.

As for `C[C@@H]1CN([C@H](C)CO)C(=O)c2cccc(N(C)C)c2O[C@H]1CN(C)S(C)(=O)=O`, the cytotoxicity call was “inactive”.

For `COC(=O)c1cc(-c2ccccc2)c(=O)n2c1N(C)[C@@]1(COCc3ccc(OC)cc3)Oc3ccccc3[C@@H]2[C@H]1CO[Si](C)(C)C(C)(C)C`, the cytotoxicity call was “inactive”.

For the molecule `CN1C(=O)c2cc(NC(=O)c3cccs3)ccc2OC[C@H]2O[C@H](CC(=O)NCCN3CCCCC3)CC[C@H]21`, the cytotoxicity call was “inactive”.

As to `Cc1ccc(S(=O)(=O)Nc2ccc3c(c2)C(=O)N([C@@H](C)CO)C[C@H](C)[C@@H](CN(C)Cc2ccc(Cl)c(Cl)c2)OCCCC[C@H](C)O3)cc1`, the cytotoxicity call was “active”.

As for `C[C@@H]1CN([C@H](C)CO)C(=O)c2cc(NC(=O)CCCN(C)C)ccc2O[C@H]1CN(C)S(=O)(=O)c1ccc(Cl)cc1`, the cytotoxicity call was “inactive”.

In the case of `C[C@H](CO)N1C[C@H](C)[C@@H](CN(C)Cc2ccccc2)Oc2ccc(NS(=O)(=O)c3cn(C)cn3)cc2C1=O`, the cytotoxicity call is “inactive”.

`COc1ccccc1NC(=O)N(C)C[C@@H]1Oc2ncc(C#CCN(C)C)cc2C(=O)N([C@@H](C)CO)C[C@@H]1C`: the cytotoxicity call is “inactive”.

`COc1ccc(NC(=O)N(C)C[C@@H]2Oc3ncc(Br)cc3C(=O)N([C@H](C)CO)C[C@@H]2C)cc1`: the cytotoxicity call was “inactive”.

Turning to `O=C1c2ccccc2[C@](Cc2ccccc2I)(C(=O)NCCN2CCOCC2)[C@H](c2ccc(CO)cc2)N1C1CCCCC1`, the cytotoxicity call was “active”.

With `C[C@@H]1CN([C@@H](C)CO)S(=O)(=O)c2ccc(C#Cc3ccncc3)cc2O[C@H]1CN(C)C(=O)C1CCCCC1`, the cytotoxicity call is “active”.

On to `CCSc1cccc2cccnc12`, for which the cytotoxicity call was “inactive”.

For the molecule `c1ccc2c(-c3cn[nH]c3)ccnc2c1`, the cytotoxicity call is “inactive”.

Consider `C[C@@H]1CCCCO[C@H](CN(C)Cc2ccc(C(F)(F)F)cc2)[C@@H](C)CN([C@@H](C)CO)C(=O)c2cc(NC(=O)Nc3ccc(C(F)(F)F)cc3)ccc2O1`, for which the cytotoxicity call was “inactive”.

Consider `COCCOC(=O)N1C(=O)[C@@]2(c3cc(C#CC4=CCCCC4)ccc31)[C@H](C(=O)N1CCc3cc(OC)c(OC)cc3C1)[C@H]1C(=O)O[C@H](c3ccccc3)[C@H](c3ccccc3)N1[C@@H]2c1ccccc1OCCO`, for which the cytotoxicity call was “active”.

With `C[C@@H]1CN([C@@H](C)CO)C(=O)c2cc(NC(=O)Nc3ccc(F)cc3)ccc2O[C@@H]1CN(C)Cc1ccc(Cl)c(Cl)c1`, the cytotoxicity call is “active”.

As for `Cc1ccc(S(=O)(=O)N(C)C[C@H]2OCCCC[C@H](C)Oc3ccc(NC(=O)Cc4ccccc4)cc3C(=O)N([C@@H](C)CO)C[C@@H]2C)cc1`, the cytotoxicity call is “active”.

In the case of `Cc1ccccc1NC(=O)CC(C)C`, the cytotoxicity call is “inactive”.

For `Nc1nnc(N)c2ccccc12`, the cytotoxicity call was “inactive”.

As to `C[C@]12CC3CC(N)(C1)C[C@@](C)(C3)C2`, the cytotoxicity call is “inactive”.

Consider `C[C@H]1CN([C@@H](C)CO)C(=O)c2cc(NC(=O)Nc3ccccc3)ccc2O[C@@H]1CN(C)Cc1ccc(Oc2ccccc2)cc1`, for which the cytotoxicity call is “active”.

As to `C[C@@H]1CN([C@H](C)CO)C(=O)c2cccc(NS(=O)(=O)c3cccs3)c2O[C@@H]1CN(C)S(=O)(=O)c1ccc(F)cc1`, the cytotoxicity call was “inactive”.

With `C[C@H]1CCCCO[C@H](CN(C)Cc2ccc3c(c2)OCO3)[C@@H](C)CN([C@@H](C)CO)C(=O)c2cc(NC(=O)Nc3ccc4c(c3)OCO4)ccc2O1`, the cytotoxicity call is “inactive”.

Consider `COc1ccc(NC(=O)Nc2ccc3c(c2)C(=O)N([C@H](C)CO)C[C@@H](C)[C@H](CN(C)Cc2ccc4c(c2)OCO4)OCCCC[C@@H](C)O3)cc1`, for which the cytotoxicity call was “inactive”.

As for `CC(C)NC(=O)N(C)C[C@H]1OCCCC[C@@H](C)Oc2ccc(NC(=O)Nc3ccc(F)cc3)cc2C(=O)N([C@@H](C)CO)C[C@H]1C`, the cytotoxicity call was “inactive”.

Take `C[C@@H]1CCCCO[C@H](CN(C)C(=O)Cc2ccccc2)[C@@H](C)CN([C@@H](C)CO)C(=O)c2cc(NC(=O)Nc3ccc(F)cc3)ccc2O1`: the cytotoxicity call was “inactive”.

On to `CC(C)(C)[S@](=O)N1Cc2cc(C(=O)N3CCCCC3)nc(-c3cccc(-c4cccc(C#N)c4)c3)c2[C@@H]1CCO`, for which the cytotoxicity call is “inactive”.

Regarding `C[C@@H]1CCCCO[C@@H](CN(C)C(=O)C2CCCCC2)[C@@H](C)CN([C@@H](C)CO)C(=O)c2cc(NC(=O)Nc3ccc(F)cc3)ccc2O1`, the cytotoxicity call was “inactive”.

For the molecule `C[C@@H]1CN([C@H](C)CO)C(=O)c2cc(NC(=O)C3CCCCC3)ccc2O[C@@H]1CN(C)C(=O)Nc1ccc(C(F)(F)F)cc1`, the cytotoxicity call is “inactive”.

`COCC#Cc1cnc2c(c1)C(=O)N([C@H](C)CO)C[C@@H](C)[C@@H](CN(C)S(=O)(=O)c1cn(C)cn1)O2`: the cytotoxicity call was “inactive”.

For `C[C@@H]1CN([C@H](C)CO)C(=O)Cc2cc(NS(=O)(=O)c3ccc(Cl)cc3)ccc2O[C@H]1CN(C)Cc1ccc(-c2ccccc2)cc1`, the cytotoxicity call was “inactive”.

With `COc1ccc(NC(=O)Nc2ccc3c(c2)C(=O)N([C@@H](C)CO)C[C@@H](C)[C@H](CN(C)Cc2ccc(C(F)(F)F)cc2)O3)cc1`, the cytotoxicity call was “inactive”.

Regarding `c1ccc2c(CSc3nc4ccccc4o3)cccc2c1`, the cytotoxicity call was “inactive”.

For the molecule `C[C@@H]1CN([C@H](C)CO)C(=O)c2cccc(NC(=O)Nc3ccc(C(F)(F)F)cc3)c2O[C@@H]1CN(C)S(=O)(=O)c1ccc(Cl)cc1`, the cytotoxicity call is “inactive”.

Regarding `C[C@@H]1CCCCO[C@H](CN(C)C(=O)NC2CCCCC2)[C@H](C)CN([C@@H](C)CO)C(=O)c2cc(NS(=O)(=O)c3ccc(Cl)cc3)ccc2O1`, the cytotoxicity call was “inactive”.

For `Cc1cc(F)ccc1S(=O)(=O)N1[C@@H]2CC[C@@H](C2)[C@H]1c1nc2cccc(OCc3ccc(F)cc3)c2[nH]1`, the cytotoxicity call was “inactive”.

For the molecule `COc1ccc(C#Cc2ccc3c(c2)O[C@H](CN(C)S(=O)(=O)c2ccccc2F)[C@@H](C)CN([C@H](C)CO)S3(=O)=O)cc1`, the cytotoxicity call was “inactive”.
